Among the test systems are RPMI-8226 leukemia; OVCAR-8 ovarian; OVCAR-5 ovarian; OVCAR-4 ovarian; SK-OV-3 ovarian; IGROV1 ovarian; OVCAR-3 ovarian; HS 578T breast; NCI/ADR-RES ovarian; T-47D breast.
Common to all, as to test: NCI-60 one-dose screen, 48 h (100 = growth as untreated, 0 = no growth, -100 = all killed)
Common to all, as to conditions: 10 µM unless noted

About 83,000 compounds went through this panel and 20% of them were active in at least one assay; those are over-represented in the sample as a whole.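 Assay: single dose, 48 h. Readout: percent growth (0 = no net growth; negative = cell death). Active: <10.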 Values without a mark were called inactive. The source made the active and inactive calls.

Take `COc1ccc(/C=C/C(=O)c2c(C)nc3ccccc3c2/C=C/c2ccccc2)c(OC)c1`: the growth was 66.1% in the experiment with RPMI-8226 leukemia; 76.1% in the experiment on OVCAR-8 ovarian; 88.2% in the experiment on OVCAR-5 ovarian; 66.5% with OVCAR-4 ovarian; 94.3% in the experiment with SK-OV-3 ovarian; 47.5% with IGROV1 ovarian. Further, the growth in the experiment on OVCAR-3 ovarian is 84.8%; with HS 578T breast it was 82.3%; in the experiment on NCI/ADR-RES ovarian, 85.9%; in the experiment on T-47D breast, 55%.

As for `Cc1ccc(Cc2cnc(NC(=O)CN3C(=O)/C(=C\c4ccccc4)SC3=S)s2)cc1`, the growth in the experiment with RPMI-8226 leukemia is 105%; with OVCAR-8 ovarian, 102%; in the experiment with OVCAR-5 ovarian it was 101%; with OVCAR-4 ovarian, 99%; with SK-OV-3 ovarian, 104%; with IGROV1 ovarian, 105%. Also, the growth with OVCAR-3 ovarian is 112%; with HS 578T breast, 102%; in the experiment on NCI/ADR-RES ovarian, 107%; in the experiment with T-47D breast, 98.8%.

For `O=S(=O)(c1ccccc1)n1cc2c(c1-c1ccccc1)CCc1sc(Nc3ccccc3)nc1-2`, the growth was 67.7% in the experiment with RPMI-8226 leukemia; 79.8% in the experiment with OVCAR-8 ovarian; 94.4% in the experiment on OVCAR-5 ovarian; 75.2% in the experiment on OVCAR-4 ovarian; 99.7% in the experiment with SK-OV-3 ovarian; 115% in the experiment with IGROV1 ovarian. Besides, the growth in the experiment on OVCAR-3 ovarian is 72.5%; with HS 578T breast, 98.3%; in the experiment on NCI/ADR-RES ovarian, 76.8%; in the experiment on T-47D breast, 64.1%.

For the compound `CC1=C(C(=O)OCC2CCN(C(=O)OC(C)(C)C)CC2)[C@H](c2cccc(C#N)c2)C2=C(CC(C)(C)CC2=O)N1`, the growth in the experiment on RPMI-8226 leukemia was 41.5%; in the experiment with OVCAR-8 ovarian, 46.9%; in the experiment with OVCAR-5 ovarian it was 75.9%; in the experiment with OVCAR-4 ovarian it was 61.7%; in the experiment on SK-OV-3 ovarian, 84%; with IGROV1 ovarian, 47.8%. The growth is 58.3% in the experiment with OVCAR-3 ovarian, 61.7% with HS 578T breast, 50.6% with NCI/ADR-RES ovarian and 69.8% in the experiment with T-47D breast.

As to `Cc1nc(Nc2cn[nH]c2C(=O)Nc2ccc(CN3CCN(C)CC3)cc2)c2ccsc2n1`, the growth in the experiment with RPMI-8226 leukemia is 79%; with OVCAR-8 ovarian, 102%; in the experiment with OVCAR-5 ovarian it was 136%; in the experiment on OVCAR-4 ovarian, 82.5%; in the experiment on SK-OV-3 ovarian, 64.4%; with IGROV1 ovarian it was 77.2%. The growth in the experiment on OVCAR-3 ovarian is 91.3%; with HS 578T breast, 66.8%; in the experiment with NCI/ADR-RES ovarian, 110%; in the experiment on T-47D breast, 91.7%.

As to `Cc1cccc(NC(=O)c2sc3nc4c(cc3c2N)CCCC4)c1C`, the growth was 7.76% (active) in the experiment with RPMI-8226 leukemia; 23% in the experiment with OVCAR-8 ovarian; 44.1% in the experiment with OVCAR-5 ovarian; 65.3% in the experiment on OVCAR-4 ovarian; 32.5% with SK-OV-3 ovarian; 40.7% in the experiment on IGROV1 ovarian. Moreover, the growth in the experiment with OVCAR-3 ovarian was -10.1% (active); with HS 578T breast it was 25.1%; with NCI/ADR-RES ovarian, -15.8% (active); with T-47D breast, 36.3%.

In the case of `CC(=Nc1ccccc1)C1=C(O)C(Cc2ccc(F)cc2)NC1=O` (stereo not given), the growth is 5.55% (active) in the experiment on RPMI-8226 leukemia; 33.3% in the experiment on OVCAR-8 ovarian; 44.9% in the experiment on OVCAR-5 ovarian; 45.5% with OVCAR-4 ovarian; 11.7% in the experiment on SK-OV-3 ovarian; 36.7% in the experiment with IGROV1 ovarian. Also, the growth with OVCAR-3 ovarian was -36.9% (active); in the experiment on HS 578T breast it was 32.1%; in the experiment on NCI/ADR-RES ovarian it was 10.6%; in the experiment on T-47D breast, 27.7%.

For `Cn1c(C(=O)c2cccc3ccccc23)nc2ccccc21`, the growth in the experiment with RPMI-8226 leukemia was 17.6%; with OVCAR-8 ovarian, -1.81% (active); with OVCAR-5 ovarian it was 49%; in the experiment on OVCAR-4 ovarian, 19.9%; with SK-OV-3 ovarian, 22%; in the experiment with IGROV1 ovarian, -6.8% (active). Also, the growth in the experiment with OVCAR-3 ovarian is 29.6%; in the experiment with HS 578T breast it was 45.7%; in the experiment with NCI/ADR-RES ovarian, 4.01% (active); with T-47D breast, 17%.

For `COc1cccc2cc(N(C)c3nc(C)nc4ccsc34)ccc12`, the growth with RPMI-8226 leukemia is 12.5%; with OVCAR-8 ovarian, 6.47% (active); in the experiment on OVCAR-5 ovarian it was 43.7%; in the experiment with OVCAR-4 ovarian, 35.5%; in the experiment with SK-OV-3 ovarian, 22.9%; in the experiment on IGROV1 ovarian, 15.5%. For the same compound, the growth was 3.88% (active) in the experiment with OVCAR-3 ovarian, 17.7% with HS 578T breast, -6.94% (active) in the experiment with NCI/ADR-RES ovarian and 60% with T-47D breast.

In the case of `C1=CC2(C=C1)OC21CCC2(C=CC3(C2)OC3C2CCCCC2)CC1` (stereo not given), the growth was 103% with RPMI-8226 leukemia; 107% in the experiment on OVCAR-8 ovarian; 104% in the experiment on OVCAR-5 ovarian; 103% with OVCAR-4 ovarian; 109% in the experiment on SK-OV-3 ovarian; 107% in the experiment on IGROV1 ovarian. Also, the growth was 110% with OVCAR-3 ovarian, 103% in the experiment with HS 578T breast, 98.4% with NCI/ADR-RES ovarian and 104% with T-47D breast.

For `COc1ccc(-c2cn[nH]c2-c2cc(OC)c(OC)c(OC)c2)cc1OCc1ccccc1`, the growth in the experiment with RPMI-8226 leukemia was 8.45% (active); with OVCAR-8 ovarian it was 40.1%; with OVCAR-5 ovarian, 67.1%; in the experiment on OVCAR-4 ovarian, 50.1%; in the experiment on SK-OV-3 ovarian, 12.5%; in the experiment on IGROV1 ovarian, 44.8%. Also, the growth in the experiment on OVCAR-3 ovarian is 10.3%; in the experiment with HS 578T breast, 6.1% (active); with NCI/ADR-RES ovarian, -22.2% (active); in the experiment with T-47D breast, 23.9%.

With `CC(C)C[C@H](C(=O)N[C@H](C(N)=O)C(C)C)N1CC=CCN(OCc2ccccc2)S1(=O)=O`, the growth in the experiment with RPMI-8226 leukemia was 98.7% [2.5 µM]; in the experiment with OVCAR-8 ovarian it was 95.2% [2.5 µM]; in the experiment with OVCAR-5 ovarian, 95.2% [2.5 µM]; in the experiment with OVCAR-4 ovarian, 109% [2.5 µM]; in the experiment with SK-OV-3 ovarian, 88.3% [2.5 µM]; with IGROV1 ovarian, 107% [2.5 µM]. The growth with OVCAR-3 ovarian was 112% [2.5 µM]; in the experiment on HS 578T breast, 107% [2.5 µM]; in the experiment on NCI/ADR-RES ovarian, 95.6% [2.5 µM]; in the experiment with T-47D breast, 95.7% [2.5 µM].

In the case of `CCOC(=O)c1c2c(n3cccc(Cl)c13)C(=O)c1ncccc1C2=O`, the growth in the experiment on RPMI-8226 leukemia was 61.2%; in the experiment on OVCAR-8 ovarian it was 12%; in the experiment with OVCAR-5 ovarian, 84.1%; in the experiment with OVCAR-4 ovarian, 23.5%; in the experiment on SK-OV-3 ovarian, 54.4%; in the experiment on IGROV1 ovarian it was 61.9%. Moreover, the growth is 5.39% (active) with OVCAR-3 ovarian, 61.3% in the experiment on HS 578T breast, 38.3% in the experiment on NCI/ADR-RES ovarian and 75.9% in the experiment with T-47D breast.

The values are drawn from PubChem BioAssay (NCI).
